# Assay outcomes (PubChem BioAssay)
# A selection: hits, their analogues and other compounds. The true share with any hit is near 11%.
# HCV inh = qHTS Assay for Inhibitors of Hepatitis C Virus (HCV) | Huh7.5.1 HCVcc-Cre infection, luciferase reporter, 44 h | AID 651820, 2012 | Potency, µM (doses to about 41.8 µM), hits mostly inhibitors | 3.4% of 340,000 active
#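 Antiviral activity was scored by luciferase reporter output from cells infected with HCVcc-Cre (~0.5 moi) in presence of compound, 44 h infection period, cells seeded 1,000/well 4 h prior.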
# Pf growth 48h = Primary qHTS for delayed death inhibitors of the malarial parasite plastid, 48 hour incubation. 5.9% of 310,000 active. P. falciparum luciferase growth in erythrocytes, 48 h. Potency, µM (doses to about 28.7 µM), actives largely listed as inhibitors
#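 Cell-based growth assay: transgenic P. falciparum expressing firefly luciferase, cultured in red cells within RPMI 1640 containing 0.5% w/v Albumax, 24 mM bicarbonate and gentamycin. A drop in luciferase activity indicates inhibition.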
# Pf growth 96h = Primary qHTS for delayed death inhibitors of the malarial parasite plastid, 96 hour incubation | P. falciparum luciferase reporter growth, 96 h | 6.9% of 320,000 active | Potency, µM (top dose mostly 28.7 µM), hits mostly inhibitors | AID 504834, 2011
#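 Infected RBCs, 2% Hct / 0.05% parasitemia final; luciferase-reporter P. falciparum; cpd 96 h, 37 C, 5% CO2; luciferase detection reagent; luminescence.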
# AMA1 RON2 block = qHTS for Inhibitors of AMA1-RON; Towards Development of Antimalarial Drug Lead: Primary Screen | AlphaScreen AMA1-biotinylated RON2 peptide binding | 0.2% of 360,000 active | AID 720542, 2013 | Potency, µM (series often up to 58.2 µM), actives largely listed as inhibitors | Plasmodium falciparum AMA1 (3D7) - RON2 peptide interaction; also: nearly all actives have a fitted effect of over 45% in size
#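 AMA1 (3D7) with his tag at 25 nM final met compounds first, then biotinylated RON2 peptide at 25 nM; detection used donor plus acceptor beads, 10 µg/mL apiece, read by AlphaScreen after 30 min at room temperature.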
# Numbers stand for hits; 0 = inactive; ? = inconclusive; - = no result shown; ! = not active in a repeat; [ ] = dose if it differs, or a comment. Calls follow the shape of the dose curve; as a rule, active = well fitted curve in the direction sought with a large enough effect; inconclusive = small, poorly fitted or top-dose-only effect, or another doubt; inactive = no such curve, though single readings can be large; an effect the other way counts as inactive or inconclusive.
SMILES,HCV inh,Pf growth 48h,Pf growth 96h,AMA1 RON2 block
COCCNc1nc(Nc2ccc(Cl)cc2F)c2sccc2n1,-,-,-,0
O=C(c1ccc(S(=O)(=O)Cc2cc(F)ccc2F)c([N+](=O)[O-])c1)N1CCCC1,0,0,?,0
CC(C)n1c(N2CCN(CC(=O)Nc3ccc4c(c3)OCCO4)CC2)nc2ccccc21,?,?,5.86µM,0
CCOc1cc2c(cc1OCC)-n1cccc1C(c1ccc(C(C)C)cc1)NC2 (stereo not given),?,8.3µM,?,?
COc1ccc(CCN2CC(C(=O)NCCc3ccccn3)CCC2=O)cc1 (stereo not given),0,0,0,0
Cc1ccc(CSCC(=O)N(C)CC(=O)Nc2c(Cl)cccc2Cl)cc1,0,10µM,?,0
OCCCc1cn(-c2ccccc2)c2ccccc12,10µM,0,?,0
CC1CCN(C(=O)c2ccc3c(c2)OCCO3)CC1,0,0,-,0
Cc1cc(C(=O)OCn2nnc3ccccc3c2=O)c(C)n1-c1ccccc1,?,?,1.9µM,0
CCC(C)NCCOc1ccc(C(C)(C)c2ccccc2)cc1 (stereo not given),10µM,?,0,0
O=C(COC(=O)/C=C/c1cccc(C(F)(F)F)c1)Nc1cccc(S(=O)(=O)NC2=NCCC2)c1,-,-,-,0
CCOC(=O)[C@@H](NC(=O)/C=C/[C@H]1O[C@@H](n2ccc(=O)[nH]c2=O)[C@H](O)[C@@H]1O)C(C)C,-,-,-,0
COc1ccc(NS(=O)(=O)c2cc(NC(=O)/C=C/c3cccs3)ccc2N2CCOCC2)cc1,?,?,7.4µM,0[2.32 µM]
Cc1c(N=C2N=C(NC(=O)c3ccc(F)cc3)c3ccccc32)c(=O)n(-c2ccccc2)n1C,0,7.38µM,0[5.75 µM],0
COc1ccccc1/C=C/C(=O)OCC(=O)Nc1ccc2c(c1)OCCO2,0,?,0,0
CCC(C)(C)n1nnnc1C(c1cc2ccc(OC)cc2[nH]c1=O)N1CCc2ccccc2C1 (stereo not given),?,?,-,0
CN1CCN(C(=O)c2cc3cc(F)ccc3[nH]2)CC1,0,15µM,0,0
CCCCNC(=O)c1nc(-c2cccnc2OC)oc1-c1ccc(Cl)cc1,-,-,-,0
C/C(=N/NC(=O)c1ccc(C(C)(C)C)cc1)c1ccccn1,3.5µM,-,-,0
C[C@@]12CCC=C[C@H]1[C@H](c1ccc3ccccc3c1)N(Cc1ccccc1)C2=O,?,?,9.3µM,0
C/C=C\C(=O)Nc1cccc(C2=NOC3(C2)C[C@H](C(N)=O)N(C(=O)Cc2ccc([N+](=O)[O-])cc2)C3)c1 (stereo not given in full),0,?,11.7µM,0
CCOC(=O)C1=C(C)N=C2SC(C)C(=O)N2C1c1ccccc1 (stereo not given),0,?,0,0
O=C(c1ccccc1)N(Cc1cccs1)C1CCS(=O)(=O)C1 (stereo not given),0,0,0.37µM,0
COc1ccc(C)cc1-n1c(SCC(=O)NCC2CCCO2)nc2c([nH]c3ccccc32)c1=O (stereo not given),8.91µM,9.28µM,?,0
Cc1cc[n+](CC(=O)Nc2cc(C(F)(F)F)ccc2Cl)cc1,0,?,?,0
SMILES,HCV inh,Pf growth 48h,Pf growth 96h,AMA1 RON2 block
COc1ccc(O[C@H]2C=C[C@@H](c3ccccc3)O[C@@H]2COC(=O)CC/C(C)=N/O[C@@H](C)CN2CCCCc3nc(C)c(C)cc32)cc1,0[8.37 µM],5.9µM,8.3µM,-
O=C(N/N=C/c1ccccc1F)c1ccccc1OCc1ccccc1,10µM,?,0,0
COc1ccccc1N=CC1=C(O)CC(c2ccccc2)CC1=O (stereo not given),0,0,13.1µM,0
Cc1oc2c(CN3CCCCC3C)c(O)ccc2c(=O)c1-c1ccc(Br)cc1 (stereo not given),0,13.1µM,13.1µM,0
CC(C)(C)C(=O)NCc1ccc(C(=O)CSc2nnc(-c3ccncc3)n2C2CC2)s1,0,?,0,0
COc1cc(NC(=O)Nc2ccccc2OC)c(OC)cc1NC(=O)CN1CCCCC1,2.2µM,6.6µM,0,0
Cn1c(=O)c2c(nc(SCCN3CCOCC3)n2Cc2ccc(F)cc2)n(C)c1=O,0,0,?,0
N#C/C(=C\c1ccc(-c2ccc([N+](=O)[O-])cc2)o1)C(=O)Nc1nc(-c2cccs2)cs1,10µM,0,0,0
O=C(Nc1ccc(F)cc1)N(Cc1ccco1)Cc1cc2cc3c(cc2[nH]c1=O)OCO3,0,10µM,?,0
O=c1[nH]c(C2CCN(S(=O)(=O)c3ccccc3C(F)(F)F)CC2)nc2c1nnn2Cc1cccc(F)c1,0,2.6µM,?,0
CCN1C(=O)N(CC)C(O)(c2ccccc2)C1(O)c1ccccc1 (stereo not given),0,0,-,0
Nc1cccnc1Oc1ccc(F)cc1,0,0,0,0
O=C(CNc1ccc(Br)cc1)Nc1ccc(S(=O)(=O)N2CCCC2)cc1,0,9.28µM,11.7µM,0[11.6 µM]
Cc1cc(C)c(S(C)(=O)=O)c(NN)n1,0,0,0,0
Cc1cc2oc(C(=O)N(Cc3ccc(N(C)C)cc3)CC3CCCO3)c(C)c2cc1C (stereo not given),?,?,?,14µM
CS(=O)(=O)Cc1cccc(C(=O)NC2CCSc3ccccc32)c1 (stereo not given),0,0,0,0
COc1cc2c(cc1OC)CN(CC(=O)Nc1cccc(C)c1)CC2,0,?,0,0
O=C1C2CCCN2C(=O)N1CCCCN1CCN(CCO)CC1 (stereo not given),0,0,0,0
Cc1ccccc1-c1cccc([C@@H]2C[C@H]3C(CN2)CON3C)c1 (stereo not given in full),?,-,-,0
Cn1c(COc2ccc(F)cc2)nnc1SCC(=O)NC1CC1,0,0,?,0
Clc1cccc(Cl)c1CNCCCSc1ncccn1,0,0,0,0
O=C(CN1C(=O)S/C(=C\c2ccccn2)C1=O)Nc1ccccc1,0,0,?,0
COc1ccc(Cc2nnc(NC(=O)Nc3ccccc3F)s2)cc1OC,?,?,12µM,0
Cc1nn(CC2CC2)c(=O)n1-c1ccc(Oc2ccccc2)cc1,?,0,0[5.75 µM],0
CC(C)C1OC(c2cccc(NC(=O)c3cccs3)c2)OCC1(C)C (stereo not given),?,1.9µM,?,0
CCOc1ccc(CN(CCO)CCO)cc1C(=O)OC,0,0,2.1µM,0
O=C(NC1CCCCC1)c1ccc(N2CCOCC2)c([N+](=O)[O-])c1,0,0,?,0
O=C1CCC(c2ccc(-n3ccnc3)cc2)=NN1,0,0,0,0
CC(C)n1cc(C(=O)NC2CC(C)(C)Cc3c2cnn3-c2ccccc2)cn1 (stereo not given),0,0,?,0
Cc1cc2c(NCc3ccccc3)ncnc2s1,7.94µM,?,0,0
